tim23-1 inh: inhibits growth of tim23-1 mutant yeast. 330,000 compounds, 1.3% hits. S. cerevisiae tim23-1 growth, BacTiter-Glo luminescence, 24 h. inhibition, % at 20 µM. AID 463212;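 active = growth inhibition of the mutant yeast at or above 50%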;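 note: temperature-sensitive mutant grown at 25 °C; plate controls were DMSO-treated mutant yeast for no effect and medium wells lacking yeast for full effect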
NALP3 yeast inh: blocks the NALP3 inflammasome reconstituted in yeast; AID 2825; Yeast reconstituted NLRP3/ASC/caspase-1, beta-gal luminescence, 24 h; inhibition, % at 10 µM; 330,000 compounds, 0.39% hits;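 active = inhibition of 50% or more; inactive = inhibition below 50%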;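 note: plate controls were induced DMSO wells for no effect and uninduced yeast grown without galactose for full effect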
tim10-1 inh: tim10-1 yeast growth inhibition; S. cerevisiae tim10-1 ts strain growth, BacTiter-Glo, 24 h; inhibition, % at 20 µM; 330,000 compounds, 2.2% hits; AID 463190;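 active = inhibition of at least 40%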;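 note: mutant grown at 25 °C; 0% = DMSO wells with yeast and 100% = wells holding no yeast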
TIM10 inh: inhibits growth of TIM10 yeast strain; 330,000 compounds, 1.4% hits; AID 463195; inhibition, % at 10 µM; S. cerevisiae TIM10 strain growth, BacTiter-Glo luminescence, 24 h;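 active = inhibition of 40% or more at the single tested concentration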;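 note: wild-type TIM10 isogenic control strain grown at permissive 25 °C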
NALP1 yeast inh: blocks the NALP1 inflammasome reconstituted in yeast; 280,000 compounds, 0.61% hits; inhibition, % at 10 µM; S. cerevisiae NALP1/ASC/caspase-1 growth, X-gal OD620, 72 h; AID 2071; in the data active = inhibition mostly above about 24%, no sharp cut-off; inactive = mostly below about 32%
tim10-1 confirm: tim10-1 yeast growth inhibition, confirmed | AID 463213 | inhibition, % at 20 µM | shares compounds with tim10-1 inh | S. cerevisiae tim10-1 ts strain growth, BacTiter-Glo, 24 h | 7,400 compounds, 56% hits;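 active = inhibition of yeast growth at or above a set limit in either of two repeat tests at 20 µM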;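 note: tim10-1 mutant grown at permissive 25 °C to find synthetic lethal compounds; 0% = DMSO yeast wells and 100% = medium wells without yeast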
An asterisk follows results filed as active; / = no result shown. An excerpt weighted towards active compounds, which were near 4% of everything screened.

SMILES | tim23-1 inh | NALP3 yeast inh | tim10-1 inh | TIM10 inh | NALP1 yeast inh | tim10-1 confirm
CC(=O)NNc1nc2ccccc2s1 | 4 | 1 | 5 | -3 | -7 | /
COc1ccc(-c2cc(-c3ccc(Cl)cc3)n[nH]2)c(O)c1 | 45 | 24 | 41* | 29 | 8 | 45*
O=C(NCc1ccccc1)c1ccc(-c2ccccc2F)o1 | 47 | 26 | 42* | 24 | 3 | 36*
O=C(Cc1ccccc1F)N1CCN(S(=O)(=O)c2ccc(Cl)cc2)CC1 | 17 | 16 | 9 | 13 | / | /
CCOC(=O)C1CCN(C(=O)c2oc3ccc4c(c3c2C)C(O)CC2(CCCCC2)O4)CC1 (centres undefined) | 46 | 6 | 54* | 28 | 13 | 33*
O=C(NCCn1ccc2ccccc21)c1ccc(S(=O)(=O)N2CCCCC2)cc1 | 34 | -10 | 41* | 20 | / | 27
COc1ccc(CCN(C)C2CCCN(C(=O)CCC(F)(F)F)C2)cc1OC (centres undefined) | 2 | 22 | 1 | -1 | -18 | /
O=C(Cc1cccs1)N[C@@H]1c2ccccc2CC[C@@H]1OCc1ccccc1 | 31 | / | 11 | 1 | / | /
COc1ccc(C(=O)C(C)N(C(=O)c2ccc(Cl)cc2Cl)N2C(=O)C3C4C=CC(C4)C3C2=O)cc1 (centres undefined) | 42 | 10 | 47* | 22 | 1 | 21
FC(F)(F)c1cccc(N2CCN(c3nnnn3-c3ccccc3)CC2)c1 | 26 | 10 | 43* | 13 | / | 14
Cc1nc(Nc2nc(CSc3nc4ccccc4[nH]3)cc(=O)[nH]2)nc2ccccc12 | 17 | 10 | 4 | 4 | 15 | /
CC(C)c1ccc(/C=C2\SC(=S)N(CCC(=O)N3CCCCC3CCO)C2=O)cc1 (centres undefined) | 33 | 1 | 36 | 3 | 3 | /
Cc1cn([C@H](C(=O)NCCCCCCCCCCC(=O)N2CCN(C(=O)OC(C)(C)C)CC2)[C@@H](C)O)nn1 | 12 | 18 | 6 | 5 | / | /
CCN(CC(=O)NCc1ccc(Cl)cc1)C(=O)COc1cccc(Cl)c1 | 12 | 4 | 21 | -17 | / | /
Cc1cccc2cccnc12 | -7 | 7 | -15 | -5 | / | /
C=CCc1ccc(O)c(-c2ccc(O)c(CC=C)c2)c1 | 47 | -6 | 45* | 34 | 2 | 48*
COc1cc(C(=O)NCC(c2ccco2)N2CCc3ccccc3C2)cc(OC)c1OC (centres undefined) | 11 | 13 | 22 | 13 | / | /
Cc1nn(C(C)C(=O)N2CCc3ccccc32)c(C)c1[N+](=O)[O-] (centres undefined) | 2 | 13 | -3 | -10 | 16 | /
Cc1cc(NC(=O)c2ccccc2Oc2ccccc2)no1 | 33 | -14 | 44* | 39 | 9 | 31*
CCOC(=O)N1CCN(Cc2nnc(-c3ccccc3C)o2)CC1 | 5 | -6 | -1 | 2 | -2 | /
COc1cc(/C=N/NC(=O)c2nnn(-c3nonc3N)c2C(C)C)ccc1OCc1ccc(F)cc1 | 4 | 19 | 43* | 9 | 2 | -1
O=c1c2ccccc2nc(-c2ccc(F)cc2)n1NCc1ccccc1O | 16 | 23 | 17 | 27 | 5 | /
COC(=O)c1cc(NC(=O)C2CCCN(S(=O)(=O)c3c(C)n[nH]c3C)C2)cc(C(=O)OC)c1 (centres undefined) | 12 | -3 | 10 | -8 | 0 | /
Clc1ccc(Cn2cc(/C=N/n3cnnc3)c3ccccc32)c(Cl)c1 | 20 | 13 | 19 | -2 | 44 | /
COc1ncnc2sc(-c3ccccc3)cc12 | 25 | 38 | -14 | -1 | 9 | /
SMILES | tim23-1 inh | NALP3 yeast inh | tim10-1 inh | TIM10 inh | NALP1 yeast inh | tim10-1 confirm
O=S(=O)(c1ccc(Cl)cc1)N1CCC2(CC1)OCCN2S(=O)(=O)c1cccs1 | 27 | 2 | 48* | -3 | / | 29*
COc1ccc2nc3oc(C(=O)N4CCC(C(N)=O)CC4)cc3cc2c1 | 10 | 8 | 6 | -5 | 14 | /
COc1cc2cc(CCOC(=O)c3ccc(C(F)(F)F)cc3)oc(=O)c2cc1OC | 3 | 9 | 15 | 9 | / | /
COc1ccc(Cl)cc1NC(=O)CNc1ccccc1CN(C)C1CCCCC1 | 19 | -11 | 43* | 17 | -8 | 30*
CO/N=C/CC(=O)c1cnc(-c2ccc(Cl)cc2)s1 | 28 | 24 | 41* | 4 | 5 | 24
Cc1c(Br)c([N+](=O)[O-])nn1C(C)C(=O)N1CCCc2ccccc21 (centres undefined) | 42 | 4 | 40* | 30 | 11 | 37*
CCc1nn(C(CC)C(=O)NCc2cccc(OC)c2OC)c(=O)c2cc3occc3n12 (centres undefined) | 23 | 11 | 16 | 14 | 16 | /
CC(=O)C1=C(C)N(Cc2ccccc2)C(=O)N[C@H]1c1cccc(C(F)(F)F)c1 | 17 | 3 | 8 | -1 | 21 | /
N#C/C(=C\c1c[nH]c2ccccc12)c1nnc2n1CCCCC2 | 10 | 15 | 12 | 3 | 40 | /
COc1cc(CCC(=O)NNC(=O)c2ccc(C)cc2)cc(OC)c1OC | -1 | 5 | 12 | -9 | -4 | /
O=C(c1cn(-c2ccccc2)nc1-c1cccc([N+](=O)[O-])c1)N1CCCCC1 | 35 | 4 | 48* | 24 | 16 | 34*
O=C(c1nc2ccccc2s1)N1CCN(c2ccccn2)CC1 | 28 | 33 | 45* | 10 | 6 | 27
COc1cc(N2C(=O)c3ccccc3C2=O)c(Cl)cc1C(=O)OCC(=O)N(C)C | 4 | 10 | -2 | -4 | 15 | /
COc1ccc(C(=O)C(CN2CCCC2)c2ccccc2)cc1 (centres undefined) | -26 | 16 | 45* | 38 | 16 | 43*
CN(CC(=O)NC1CCCc2ccccc21)S(=O)(=O)c1cccs1 (centres undefined) | 6 | -2 | 2 | -9 | 25 | /
O=C(COc1cc2oc(=O)cc(-c3ccccc3)c2cc1Cl)NC(Cc1c[nH]c2ccc(O)cc12)C(=O)O (centres undefined) | 0 | 9 | -10 | -2 | -1 | /
CCOC(=O)N(NC(=O)C(O)(CC(C)C)CC(C)C)c1ccccc1 | 14 | -3 | 24 | -8 | 9 | /
COc1ccc(CCN(CC(=O)NC2CCCC2)C(=O)Cn2nnc(-c3ccc(C)o3)n2)cc1OC | 3 | 0 | 13 | -11 | 18 | /
CN1CCN(C(=S)c2cn(Cc3ccc(F)cc3)c3ccccc23)CC1 | 18 | 21 | 3 | -2 | 1 | /
CC(C)c1ccc(S(=O)(=O)Nc2ccc3c(c2)OCO3)cc1 | 31 | 33 | 16 | 12 | / | /
O=C1C=C(NC(=O)Nc2ccc(Cl)c(Cl)c2)CCC1 | 18 | 17 | 43* | 30 | 7 | 46*
COc1ccc(C(=O)/C=C2/c3ccccc3CC(C)(C)N2C)cc1 | 39 | 13 | 47* | 20 | 1 | 27
COc1ccccc1/C(C)=N/NC(=S)NCc1ccccc1 | 49 | 29 | 47* | 26 | -20 | 14
Cc1ccc(N2Cc3ccccc3C2=S)cc1 | 31 | 31 | 42* | 3 | 41 | 26
CC(C)N(Cc1nc(-c2ccccc2)no1)C(=O)c1ccc2c(c1)OCO2 | 34 | 14 | 81* | 20 | 5 | 24
